Data: the supplement of paper PMC3545927
Some of the results follow. No count for the full screen is at hand.

Target: furin, P09958
Test: furin cleavage Z-score vs untreated control; higher = more cleavage, active = 3.5 or more, inactive = 1 or less, 8 variable residues between constant flanks
Outline: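 Purified furin cleaved 8-mer peptides that were fused to a cDNA oligonucleotide and held on magnetic beads by their N-terminus. Each 0.01 ml reaction used a 1:10 enzyme:substrate ratio in 50 mM HEPES pH 7.5 with CaCl2 and NaCl and ran 7.5, 15 or 30 min. Released DNA was adapter-tagged by PCR and sequenced, and read counts gave abundance. The cleavage Z-score came from log counts against furin-free reactions, lowess-adjusted and scaled by median absolute deviation.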

Sequence of furin, P09958 (P09958 whole entry): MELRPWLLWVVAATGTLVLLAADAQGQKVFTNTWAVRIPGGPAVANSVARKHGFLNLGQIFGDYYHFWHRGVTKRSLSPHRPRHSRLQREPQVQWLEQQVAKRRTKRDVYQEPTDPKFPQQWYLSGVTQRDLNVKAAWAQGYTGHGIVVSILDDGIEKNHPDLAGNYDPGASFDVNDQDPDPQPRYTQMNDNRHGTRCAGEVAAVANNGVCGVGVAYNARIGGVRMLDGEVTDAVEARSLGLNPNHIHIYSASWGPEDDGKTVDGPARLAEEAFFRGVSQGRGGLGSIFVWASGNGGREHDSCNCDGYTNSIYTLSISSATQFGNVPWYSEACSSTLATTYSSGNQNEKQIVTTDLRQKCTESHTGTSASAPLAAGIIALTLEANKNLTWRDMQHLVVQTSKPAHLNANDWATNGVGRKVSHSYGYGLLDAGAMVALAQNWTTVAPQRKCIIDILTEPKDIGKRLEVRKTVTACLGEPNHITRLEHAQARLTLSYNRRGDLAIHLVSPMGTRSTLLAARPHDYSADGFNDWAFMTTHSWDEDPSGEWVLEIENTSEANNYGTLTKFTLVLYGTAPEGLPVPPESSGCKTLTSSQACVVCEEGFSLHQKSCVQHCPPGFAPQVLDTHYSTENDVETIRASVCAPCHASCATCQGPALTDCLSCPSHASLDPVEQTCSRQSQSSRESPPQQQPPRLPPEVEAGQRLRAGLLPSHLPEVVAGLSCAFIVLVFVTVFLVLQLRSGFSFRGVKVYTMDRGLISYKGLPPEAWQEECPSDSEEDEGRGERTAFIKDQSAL

Row | Sequence | furin cleavage Z-score (7.5 min) | furin cleavage Z-score (15 min) | furin cleavage Z-score (30 min)
1 | CAADLMGYIPAGNASASA [HC226] | -1.64 (inactive) | -1.67 (inactive) | 0.444 (inactive)
2 | CALKKRGILSAGNASASA [FS-2409] | -1.13 (inactive) | -2.56 (inactive) | 0.734 (inactive)
3 | CARQGRFDRSAGNASASA [FS-190] | 4.75 (active) | 6.18 (active) | 4.85 (active)
4 | CARQGRSHHLAGNASASA [FS-2167] | 0.537 (inactive) | 1.01 | 2.02
5 | CALKWRFDRSAGNASASA [FS-1640] | 3.41 | 4.74 (active) | 4.58 (active)
6 | CAWKDLLEDNAGNASASA [HC1432] | 0.826 (inactive) | 1.39 | -0.792 (inactive)
7 | CAILSSLTVTAGNASASA [HC1134] | -0.227 (inactive) | -0.375 (inactive) | -0.271 (inactive)
8 | CAIGGAGNNTAGNASASA [HC446] | 0.332 (inactive) | -0.689 (inactive) | 0.317 (inactive)
9 | CAGSSSTSGIAGNASASA [HC1337] | 0.384 (inactive) | 0.604 (inactive) | -0.961 (inactive)
10 | CAEVVTPTWVAGNASASA [HC160] | 0.0725 (inactive) | -1.35 (inactive) | -0.017 (inactive)
11 | CASPPRRARVAGNASASA [FS-1571] | 0.556 (inactive) | 0.566 (inactive) | 3.24
12 | CAASRRRARVAGNASASA [FS-1187] | 3.47 | 3.01 | 4.72 (active)
13 | CARSRRRSRVAGNASASA [FS-3095] | 1.94 | 0.692 (inactive) | 3.48
14 | CALASRGARVAGNASASA [FS-267] | -0.386 (inactive) | -0.302 (inactive) | 0.249 (inactive)
15 | CAESDAAARVAGNASASA [HC1129] | -0.953 (inactive) | -0.591 (inactive) | -1.03 (inactive)
16 | CAVAARRARVAGNASASA [FS-307] | 1.69 | 3.8 (active) | 3.48
17 | CAGKFLADGGAGNASASA [HC809] | -1.28 (inactive) | -0.358 (inactive) | -0.637 (inactive)
18 | CAYLVAYQATAGNASASA [HC953] | -0.934 (inactive) | -0.739 (inactive) | -1.07 (inactive)
19 | CALIVFPDLGAGNASASA [HC1450] | -0.678 (inactive) | -1.11 (inactive) | -0.0519 (inactive)
20 | CARRRRPGGPAGNASASA [FS-2792] | -0.8 (inactive) | -0.454 (inactive) | 0.146 (inactive)
21 | CARRRRHEGPAGNASASA [FS-2233] | 3.52 (active) | 4.96 (active) | 4.69 (active)
22 | CARRRRHRSYAGNASASA [FS-2078] | 6.85 (active) | 11.1 (active) | 9.14 (active)

Row | Sequence | furin cleavage Z-score (7.5 min) | furin cleavage Z-score (15 min) | furin cleavage Z-score (30 min)
23 | CARRRRASAPAGNASASA [FS-3062] | 7.44 (active) | 6.83 (active) | 5.33 (active)
24 | CARRRRHSPPAGNASASA [FS-2453] | 5.59 (active) | 8.37 (active) | 6.78 (active)
25 | CARCTTPCSGAGNASASA [HC1953] | -0.496 (inactive) | -1.94 (inactive) | -0.955 (inactive)
26 | CAENVTSTWVAGNASASA [HC2181] | 0.856 (inactive) | -1.06 (inactive) | 0.371 (inactive)
27 | CAPGGGQIVGAGNASASA [HC173] | -0.67 (inactive) | -2.32 (inactive) | 0.322 (inactive)
28 | CAVVVTSTWVAGNASASA [HC2150] | -0.0276 (inactive) | -0.308 (inactive) | -1.74 (inactive)
29 | CAEVVTSLWVAGNASASA [HC2205] | 0.73 (inactive) | -1.3 (inactive) | -0.955 (inactive)
30 | CAACTTPCSGAGNASASA [HC1943] | -1.45 (inactive) | -0.341 (inactive) | -0.2 (inactive)
31 | CASTPCSAMLAGNASASA [HC2546] | 1.06 | 0.507 (inactive) | -0.199 (inactive)
32 | CARRRRLLIKAGNASASA [FS-2597] | -0.832 (inactive) | -0.657 (inactive) | -0.82 (inactive)
33 | CARRRRAAATAGNASASA [FS-2784] | 8.16 (active) | 6.75 (active) | 5.42 (active)
34 | CARHHRAAATAGNASASA [FS-2142] | -0.187 (inactive) | 1.63 | 1.18
35 | CARRRRHTFKAGNASASA [FS-2374] | 6.02 (active) | 8.84 (active) | 8.36 (active)
36 | CARSRRHSPHAGNASASA [FS-2462] | 9.64 (active) | 10.4 (active) | 9.06 (active)
37 | CARSTRFAATAGNASASA [FS-2188] | -0.54 (inactive) | -0.334 (inactive) | 1.52
38 | CARSRRVQCHAGNASASA [FS-2091] | -0.135 (inactive) | -0.538 (inactive) | -0.773 (inactive)
39 | CAVVCCSMSCAGNASASA [HC2100] | -1.04 (inactive) | -1.97 (inactive) | -0.294 (inactive)
40 | CANDARRTRSAGNASASA [FS-693] | 6.7 (active) | 7.77 (active) | 7.39 (active)
41 | CAKSPRRTRSAGNASASA [FS-1351] | 5.21 (active) | 4.36 (active) | 2.84
42 | CAESTTPCSGAGNASASA [HC1977] | -0.591 (inactive) | 0.488 (inactive) | -0.368 (inactive)
43 | CAGTTDRSGAAGNASASA [HC419] | 1 | 2.15 | -0.141 (inactive)
